PMC5540273 (PLoS ONE, 2017)

What was measured:
Details in all cases: concentration: 1 μM, replicates: in singlicate; n = 1
CDC2L2 = system: CDC2L2
CDC2L5 = system: T1, CDC2L5
T1 construct: gene CDK13

CDK11 = system: T2, CDK11
T2 construct: gene CDK19

CDK2 = system: CDK2
CDK3 = system: CDK3
CDK4-cyclinD1 = system: CDK4-cyclinD1
CDK4-cyclinD3 = system: CDK4-cyclinD3
CDK4 = system: CDK4
CDK5 = system: CDK5
CDK7 = system: CDK7
CDK8 = system: CDK8
CDK9 = system: CDK9
CDKL1 = system: CDKL1
CDKL2 = system: CDKL2
CDKL3 = system: CDKL3
CDKL5 = system: CDKL5
CHEK1 = system: CHEK1
CHEK2 = system: CHEK2
CIT = system: CIT
CLK1 = system: CLK1
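Further: KINOMEscan kinase panel screen.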

Row | SMILES | %Inh (CDC2L2) [%] | %Inh (CDC2L5) [%] | %Inh (CDK11) [%] | %Inh (CDK2) [%] | %Inh (CDK3) [%] | %Inh (CDK4-cyclinD1) [%] | %Inh (CDK4-cyclinD3) [%] | %Inh (CDK4) [%] | %Inh (CDK5) [%] | %Inh (CDK7) [%] | %Inh (CDK8) [%] | %Inh (CDK9) [%] | %Inh (CDKL1) [%] | %Inh (CDKL2) [%] | %Inh (CDKL3) [%] | %Inh (CDKL5) [%] | %Inh (CHEK1) [%] | %Inh (CHEK2) [%] | %Inh (CIT) [%] | %Inh (CLK1) [%]
1 | O=C(Nc1n[nH]c2cc(-c3cccs3)ccc12)C1CC1 [SB-731284] | 0 | 85 | 0 | 65 | 16 | 0 | 18 | 8 | 0 | 48 | 15 | 3 | 50 | 98.1 | 0 | 14 | 0 | 0 | 24 | 0
2 | COc1cccc(-c2nc(-c3ccccc3)[nH]c2-c2ccncc2)c1 [SB-610250] | 0 | 0 | 22 | 2 | 24 | 0 | 7 | 0 | 0 | 0 | 30 | 0 | 20 | 23 | 0 | 8 | 0 | 0 | 47 | 29
3 | COc1cccc(NC(=O)NCCNc2ccnc(Nc3ccc(F)cc3)n2)c1 [GSK1379879] | 27 | 0 | 22 | 0 | 0 | 9 | 1 | 0 | 0 | 0 | 27 | 0 | 0 | 15 | 0 | 0 | 0 | 0 | 6 | 17
4 | CCOc1nccc(-c2c(-c3ccc(F)cc3)ncn2C2CCNCC2)n1 [SB-249175] | 13 | 34 | 12 | 5 | 0 | 33 | 10 | 26 | 12 | 24 | 25 | 1 | 1 | 0 | 17 | 7 | 0 | 16 | 10 | 0
5 | Cc1cc(-c2ccnc(Nc3cccc(C#N)c3)n2)cc(C)c1O [GSK1440913] | 51 | 0 | 0 | 68 | 30 | 42 | 22 | 0 | 18 | 61 | 30 | 52 | 1 | 89 | 99.1 | 24 | 0 | 0 | 94 | 99
6 | O=C(O)C(F)(F)F.O=c1[nH]ccc2nc(N[C@@H]3CCNC3)nc(Nc3ccc4c(c3)S(=O)(=O)CC4)c12 [GSK2181306] | 0 | 0 | 0 | 62 | 53 | 90.6 | 69 | 50 | 76 | 85 | 0 | 30 | 40 | 44 | 0 | 0 | 98.3 | 82 | 84 | 74
7 | N#CC1(c2cccc(C(=O)Nc3cccc(Oc4ccc5nc(NC(=O)C6CC6)sc5n4)c3)c2)CC1 | 0 | 6 | 24 | 0 | 0 | 15 | 1 | 0 | 0 | 12 | 35 | 0 | 14 | 95.8 | 79 | 0 | 0 | 0 | 94.2 | 8
8 | Cc1ccc(Nc2ccnc(Nc3ccc(C)c(F)c3)n2)cc1O.Cl [GW582868] | 0 | 0 | 6 | 0 | 0 | 0 | 5 | 0 | 0 | 0 | 0 | 0 | 9 | 40 | 0 | 0 | 0 | 0 | 28 | 13
9 | Cc1ccc(O)cc1Nc1ccnc2cc(-c3ccc(CN4CCCCC4)o3)ccc12 [GW557777] | 4 | 0 | 7 | 0 | 8 | 0 | 7 | 0 | 0 | 0 | 0 | 0 | 7 | 0 | 5 | 0 | 13 | 0 | 40 | 24
